The results in this text go back to the supplement of paper PMC10849652.

About 8,800 targets were measured; listed, in parts, are those with a hit and a random draw of the rest. About 0.5% of all pairs of compound and target were hits. Unmarked numbers belong to inactive results.

Holding throughout (experiment): log2 fold change, soluble protein after heating vs DMSO (PISA); higher = thermal stabilisation; K562 lysate, 10 uM; active = over 0.2 and 3.5 SD of the protein, either way, in both replicates (recomputed)
Compound in one assay: Cc1cn(-c2cc(NC(=O)c3ccc(C)c(Nc4nccc(-c5cccnc5)n4)c3)cc(C(F)(F)F)c2)cn1 [nilotinib]
The method, boiled down: (§1)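 Soluble protein was defined as the supernatant remaining after 21,000xg for 90 min, following pooling of heated aliquots and adjustment to 0.5% NP-40 at 4°C. Before that, crude K562 extract at 1 mg/mL protein in PBS pH 7.4 with 1 mM MgCl2 was treated with 10 μM compound for 30 min and heated for 3 min across 48°C-58°C. Quantification used TMTpro 16plex LC-MS/MS with channel sums equalised, and values are log-two fold changes in thermal stability relative to solvent controls from duplicates.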

Compound in assay [1]: Cc1nc(Nc2n[nH]c3c2CN(C(=O)N[C@H](CN(C)C)c2ccccc2)C3(C)C)c2sccc2n1
The essentials: as §1

Compound in a further assay: Cc1nc(Nc2ncc(C(=O)Nc3c(C)cccc3Cl)s2)cc(N2CCN(CCO)CC2)n1 [dasatinib]
The essentials: as §1

Compound in assay [2]: Cc1ncc(-c2ccnc(Nc3ccc(S(C)(=O)=O)cc3)n2)n1C(C)C
The method, boiled down: as §1

Compound in assay [3]: Cn1cc(-c2ccc3c(c2)CCN3C(=O)Cc2cccc(C(F)(F)F)c2)c2c(N)ncnc21
The method, boiled down: as §1

Compound in the next assay: Cn1cc(CNCC2CCN(c3ncc(C(=O)NO)cn3)CC2)c2ccccc21 [quisinostat]
The essentials:
as §1

Compound in another assay: Cn1cncc1[C@@](N)(c1ccc(Cl)cc1)c1ccc2c(c1)c(-c1cccc(Cl)c1)cc(=O)n2C [tipifarnib]
The essentials:
as §1

Compound in assay [4]: NC(=O)Nc1cc(-c2cccc(F)c2)sc1C(=O)N[C@H]1CCCNC1
The method, boiled down:
as §1

Compound in assay [5]: NC1(c2ccc(-c3nc4ccn5c(=O)[nH]nc5c4cc3-c3ccccc3)cc2)CCC1
The method, boiled down: as §1

Compound in assay [6]: NCC(=O)Nc1ccc(-n2nc(C(F)(F)F)cc2-c2ccc3c(ccc4ccccc43)c2)cc1
The method, boiled down:
as §1

Compound in a further assay: O=C(CCCCCCC(=O)Nc1ccccc1)NO [vorinostat]
The essentials:
as §1

Compound in another assay: O=C(O)c1ccc2c(c1)nc(Nc1cccc(Cl)c1)c1ccncc12 [silmitasertib]
The essentials: as §1

Compound in assay [7]: O=C1NC(=O)C(c2cnc3ccccn23)=C1c1cn2c3c(cc(F)cc13)CN(C(=O)N1CCCCC1)CC2
The method, boiled down: as §1

Compound in a further assay: c1cn2cc(-c3ccc4cn[nH]c4c3)nc(Nc3ccc(N4CCOCC4)cc3)c2n1 [entospletinib]
The method, boiled down:
as §1

Compound in assay [8]: NC(=O)c1cnc(N[C@@H]2CCCC[C@@H]2N)nc1Nc1cccc(-n2nccn2)c1
The essentials: as §1

Chain of UniProt Q14517 (Q14517 whole entry, looked up): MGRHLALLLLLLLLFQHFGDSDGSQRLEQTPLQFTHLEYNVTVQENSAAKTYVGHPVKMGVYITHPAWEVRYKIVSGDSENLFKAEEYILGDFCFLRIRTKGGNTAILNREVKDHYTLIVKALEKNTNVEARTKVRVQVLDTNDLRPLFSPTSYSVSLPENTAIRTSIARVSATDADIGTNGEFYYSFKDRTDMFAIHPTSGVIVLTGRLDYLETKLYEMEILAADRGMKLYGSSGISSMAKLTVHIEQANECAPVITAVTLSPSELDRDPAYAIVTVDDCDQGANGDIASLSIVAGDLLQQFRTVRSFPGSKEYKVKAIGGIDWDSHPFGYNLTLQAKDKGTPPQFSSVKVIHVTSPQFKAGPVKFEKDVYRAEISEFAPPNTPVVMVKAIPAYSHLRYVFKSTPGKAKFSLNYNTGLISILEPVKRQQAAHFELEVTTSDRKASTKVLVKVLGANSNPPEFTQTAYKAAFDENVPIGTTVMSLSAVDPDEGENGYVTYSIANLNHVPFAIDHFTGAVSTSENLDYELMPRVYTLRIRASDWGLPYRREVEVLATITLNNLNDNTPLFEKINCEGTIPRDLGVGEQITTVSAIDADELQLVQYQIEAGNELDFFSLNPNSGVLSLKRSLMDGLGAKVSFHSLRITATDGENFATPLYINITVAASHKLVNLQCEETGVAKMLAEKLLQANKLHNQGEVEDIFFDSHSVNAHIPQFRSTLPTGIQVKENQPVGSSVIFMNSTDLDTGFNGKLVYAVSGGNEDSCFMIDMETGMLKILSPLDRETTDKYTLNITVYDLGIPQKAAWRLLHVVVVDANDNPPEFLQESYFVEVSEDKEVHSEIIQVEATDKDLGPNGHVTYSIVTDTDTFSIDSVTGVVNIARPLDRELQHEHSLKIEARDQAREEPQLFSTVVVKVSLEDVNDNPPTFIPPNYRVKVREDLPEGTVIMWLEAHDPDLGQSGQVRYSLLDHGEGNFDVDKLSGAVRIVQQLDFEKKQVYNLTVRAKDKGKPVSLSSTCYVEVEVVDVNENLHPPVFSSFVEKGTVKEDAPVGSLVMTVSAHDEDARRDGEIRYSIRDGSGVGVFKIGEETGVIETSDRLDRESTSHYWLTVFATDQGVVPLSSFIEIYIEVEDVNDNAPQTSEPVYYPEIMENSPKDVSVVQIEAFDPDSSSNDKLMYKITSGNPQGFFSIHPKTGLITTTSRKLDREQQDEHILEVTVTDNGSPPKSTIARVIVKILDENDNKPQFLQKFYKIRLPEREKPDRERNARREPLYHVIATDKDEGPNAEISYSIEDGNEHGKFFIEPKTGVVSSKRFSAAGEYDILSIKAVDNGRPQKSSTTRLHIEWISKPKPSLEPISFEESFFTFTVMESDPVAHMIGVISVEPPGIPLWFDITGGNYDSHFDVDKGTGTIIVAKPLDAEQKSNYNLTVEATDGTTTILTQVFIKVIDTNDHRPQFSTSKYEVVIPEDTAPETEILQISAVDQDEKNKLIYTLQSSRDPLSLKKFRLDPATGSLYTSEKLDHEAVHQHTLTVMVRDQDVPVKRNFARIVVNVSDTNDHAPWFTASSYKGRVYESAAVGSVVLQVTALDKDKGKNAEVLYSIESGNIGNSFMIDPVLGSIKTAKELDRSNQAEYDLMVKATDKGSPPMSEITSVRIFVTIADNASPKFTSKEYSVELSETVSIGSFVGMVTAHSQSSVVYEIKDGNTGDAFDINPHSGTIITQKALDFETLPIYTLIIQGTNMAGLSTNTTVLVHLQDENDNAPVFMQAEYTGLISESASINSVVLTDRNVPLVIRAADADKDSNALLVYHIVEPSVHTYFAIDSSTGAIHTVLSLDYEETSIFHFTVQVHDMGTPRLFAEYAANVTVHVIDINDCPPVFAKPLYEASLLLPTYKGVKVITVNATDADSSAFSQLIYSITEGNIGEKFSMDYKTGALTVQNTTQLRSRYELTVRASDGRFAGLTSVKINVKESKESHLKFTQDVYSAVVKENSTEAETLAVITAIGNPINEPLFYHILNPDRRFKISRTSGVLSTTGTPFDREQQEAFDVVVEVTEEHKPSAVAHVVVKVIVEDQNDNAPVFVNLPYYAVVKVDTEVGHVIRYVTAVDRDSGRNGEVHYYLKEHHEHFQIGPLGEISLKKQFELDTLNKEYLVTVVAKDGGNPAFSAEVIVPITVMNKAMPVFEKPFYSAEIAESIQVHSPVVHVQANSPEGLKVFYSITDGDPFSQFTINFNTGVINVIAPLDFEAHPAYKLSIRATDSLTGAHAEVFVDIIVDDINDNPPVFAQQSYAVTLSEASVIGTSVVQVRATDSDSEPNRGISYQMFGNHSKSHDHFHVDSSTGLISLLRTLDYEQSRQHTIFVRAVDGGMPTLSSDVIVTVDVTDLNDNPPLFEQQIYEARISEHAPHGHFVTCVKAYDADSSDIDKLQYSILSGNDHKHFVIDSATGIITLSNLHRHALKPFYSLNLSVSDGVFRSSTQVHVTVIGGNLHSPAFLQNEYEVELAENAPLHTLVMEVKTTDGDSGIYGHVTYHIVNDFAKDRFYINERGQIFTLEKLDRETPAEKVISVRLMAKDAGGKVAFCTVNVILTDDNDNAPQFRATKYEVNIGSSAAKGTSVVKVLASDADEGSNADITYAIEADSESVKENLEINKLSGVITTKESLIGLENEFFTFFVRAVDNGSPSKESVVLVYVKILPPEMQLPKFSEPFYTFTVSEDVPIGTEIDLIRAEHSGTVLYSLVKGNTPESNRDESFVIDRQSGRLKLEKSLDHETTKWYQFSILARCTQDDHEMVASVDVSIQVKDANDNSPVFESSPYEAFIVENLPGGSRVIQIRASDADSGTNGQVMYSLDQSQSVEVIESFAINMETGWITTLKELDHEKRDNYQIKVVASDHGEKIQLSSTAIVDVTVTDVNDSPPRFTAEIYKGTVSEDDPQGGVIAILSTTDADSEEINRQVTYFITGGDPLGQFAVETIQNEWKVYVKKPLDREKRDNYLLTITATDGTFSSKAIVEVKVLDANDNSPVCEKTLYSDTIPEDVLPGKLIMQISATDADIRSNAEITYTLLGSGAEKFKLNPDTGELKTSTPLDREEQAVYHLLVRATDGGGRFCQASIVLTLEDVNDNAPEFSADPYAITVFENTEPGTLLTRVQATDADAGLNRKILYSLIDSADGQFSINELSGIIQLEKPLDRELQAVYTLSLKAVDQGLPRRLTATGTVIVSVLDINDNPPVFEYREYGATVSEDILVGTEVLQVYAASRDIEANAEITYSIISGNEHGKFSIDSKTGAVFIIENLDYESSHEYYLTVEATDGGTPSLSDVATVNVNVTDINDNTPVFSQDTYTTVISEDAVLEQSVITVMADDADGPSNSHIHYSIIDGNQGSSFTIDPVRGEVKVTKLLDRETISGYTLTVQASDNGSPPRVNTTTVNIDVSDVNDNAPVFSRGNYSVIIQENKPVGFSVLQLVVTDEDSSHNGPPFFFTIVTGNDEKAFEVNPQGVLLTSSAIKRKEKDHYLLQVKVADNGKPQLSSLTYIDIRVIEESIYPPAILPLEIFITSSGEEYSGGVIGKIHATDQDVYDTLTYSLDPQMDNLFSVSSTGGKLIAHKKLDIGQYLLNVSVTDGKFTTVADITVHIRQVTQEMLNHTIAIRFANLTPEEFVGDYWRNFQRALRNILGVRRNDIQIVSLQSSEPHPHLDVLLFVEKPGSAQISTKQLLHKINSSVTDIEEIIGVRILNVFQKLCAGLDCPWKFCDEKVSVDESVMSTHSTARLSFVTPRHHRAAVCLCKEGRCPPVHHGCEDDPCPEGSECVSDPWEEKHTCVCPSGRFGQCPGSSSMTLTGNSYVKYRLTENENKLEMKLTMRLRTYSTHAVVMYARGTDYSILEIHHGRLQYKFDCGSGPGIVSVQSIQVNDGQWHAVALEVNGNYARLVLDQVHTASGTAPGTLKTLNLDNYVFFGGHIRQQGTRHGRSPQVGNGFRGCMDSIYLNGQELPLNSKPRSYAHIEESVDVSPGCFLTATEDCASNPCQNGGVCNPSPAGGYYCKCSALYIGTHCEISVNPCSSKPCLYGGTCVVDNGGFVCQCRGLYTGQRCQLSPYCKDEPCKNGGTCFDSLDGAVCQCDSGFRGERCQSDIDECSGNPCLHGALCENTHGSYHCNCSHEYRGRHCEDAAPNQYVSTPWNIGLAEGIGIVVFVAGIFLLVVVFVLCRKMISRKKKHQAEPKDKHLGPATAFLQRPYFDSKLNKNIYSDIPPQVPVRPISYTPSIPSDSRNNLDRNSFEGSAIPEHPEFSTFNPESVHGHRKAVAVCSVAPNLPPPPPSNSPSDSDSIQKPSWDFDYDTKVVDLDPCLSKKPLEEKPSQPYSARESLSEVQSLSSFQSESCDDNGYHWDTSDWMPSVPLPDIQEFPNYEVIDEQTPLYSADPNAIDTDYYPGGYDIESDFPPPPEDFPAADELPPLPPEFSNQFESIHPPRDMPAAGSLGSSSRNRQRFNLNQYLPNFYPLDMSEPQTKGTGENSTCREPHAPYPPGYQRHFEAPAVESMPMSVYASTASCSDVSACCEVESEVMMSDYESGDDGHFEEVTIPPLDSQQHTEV
Chain of UniProt Q9P0K8 (Q9P0K8 whole entry, looked up): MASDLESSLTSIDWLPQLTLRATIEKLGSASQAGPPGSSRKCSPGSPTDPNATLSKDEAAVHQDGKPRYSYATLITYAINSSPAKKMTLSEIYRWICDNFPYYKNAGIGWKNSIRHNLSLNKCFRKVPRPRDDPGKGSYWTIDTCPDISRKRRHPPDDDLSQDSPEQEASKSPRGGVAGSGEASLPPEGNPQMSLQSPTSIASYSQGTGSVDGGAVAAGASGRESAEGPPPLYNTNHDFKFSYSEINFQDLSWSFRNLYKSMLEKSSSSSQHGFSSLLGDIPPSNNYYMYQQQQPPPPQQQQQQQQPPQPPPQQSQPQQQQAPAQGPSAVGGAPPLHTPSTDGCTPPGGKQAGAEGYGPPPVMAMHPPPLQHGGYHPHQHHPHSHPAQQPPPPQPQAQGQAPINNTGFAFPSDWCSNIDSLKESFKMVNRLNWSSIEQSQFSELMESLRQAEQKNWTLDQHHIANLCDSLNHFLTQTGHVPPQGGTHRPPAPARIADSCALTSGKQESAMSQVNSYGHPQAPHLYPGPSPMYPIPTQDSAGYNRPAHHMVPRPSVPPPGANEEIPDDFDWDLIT

As for FBRSL1, A0A3B3IRR3, the log2 fold change was 0.034 with nilotinib; 0.022 in assay [1]; 0.01 in the assay with dasatinib; 0.013 in [2]; -0.042 in [3]; 0.031 with quisinostat. For the same target, the log2 fold change in the assay with tipifarnib is -0.073; in assay [4] it was 0.029; in [5] it was 0.066; in assay [6], 0.043; with vorinostat, 0.142; with silmitasertib, -0.013. Moreover, the log2 fold change in assay [7] was 0.069; in the assay with entospletinib, -0.087.

For the target ESRRB isoform 1 (UniProt O95718), the log2 fold change in assay [5] is 0.182; in the assay with silmitasertib it was 0.087.

On to EIF2AK3 (UniProt Q9NZJ5), for which the log2 fold change with nilotinib was 0.124; in [1], 0.012; with dasatinib, -0.385; in assay [2] it was -0.001; in assay [3], 0.269; with tipifarnib, -0.088. Besides, the log2 fold change in [8] is 0.104; in assay [5] it was -0.166; with vorinostat, -0.142; in the assay with silmitasertib, 0.241.

Regarding FOXL2 (UniProt P58012), the log2 fold change was 0.023 with dasatinib; -0.013 in [3]; -0.15 in [8]; 0.076 in assay [5]; -0.501 in the assay with vorinostat; -0.027 with silmitasertib. Besides, the log2 fold change with entospletinib was -0.352.

FAT1 (UniProt Q14517): the log2 fold change with quisinostat is 0.572 (active); in assay [4], -0.105; in [8], -0.017; in assay [5], -0.071; in the assay with vorinostat, -0.229; in the assay with silmitasertib it was 0.077. In addition, the log2 fold change in assay [7] is -0.196; with entospletinib it was -0.034.

For EPB41, A0A2R8Y783, the log2 fold change with dasatinib is 0.028; in assay [3] it was -0.11; in [8], -0.108; in assay [6], -0.071; with entospletinib, 0.393.

For the target EIF2B5, A0A3B3ITK8, the log2 fold change with nilotinib was -0.455; in assay [1], 0.16; in assay [2], -0.134; in the assay with tipifarnib, 0.313; in assay [8] it was -0.054.

Take FAM111A (UniProt Q96PZ2): the log2 fold change with dasatinib was -0.097; in [3], 0.015; with quisinostat, 0.18; in assay [4], 0.039; in assay [8], 0.035; in assay [5], -0.037. Further, the log2 fold change in assay [6] was 0.036; with vorinostat, -0.364; in the assay with silmitasertib, 0.1; in assay [7] it was 0.048; with entospletinib it was 0.044.

Regarding EIF3I (UniProt Q5TFK1), the log2 fold change with nilotinib is 0.108; in assay [1], -0.239; in assay [2] it was -0.035; in the assay with tipifarnib, -0.511; in [8], 0.387.

FBXO45 (UniProt P0C2W1): the log2 fold change with nilotinib was 0.025; in [1], 0.028; in assay [2], -0.088; with quisinostat it was -0.006; with tipifarnib, -0.011; in [4] it was 0.008. Moreover, the log2 fold change is 0.147 in [8]; -0.002 in assay [5]; -0.013 in assay [6]; -0.367 (active) with vorinostat; 0.127 in the assay with silmitasertib; 0.021 in assay [7]. The log2 fold change with entospletinib was -0.05.

DUSP22 isoform 2 (UniProt Q9NRW4): the log2 fold change in the assay with nilotinib is -0.039; in assay [1], -0.073; with dasatinib, -0.022; in assay [2], 0.064; in assay [3], -0.001; with tipifarnib, 0.038. Also, the log2 fold change in [8] was 0.036; in [5] it was 0.109; in assay [6] it was -0.025; with vorinostat it was -0.102; in the assay with silmitasertib, 0.002.

Turning to FLT4 (UniProt P35916), the log2 fold change in the assay with dasatinib was -0.202; in assay [3], 0.013; in assay [8] it was 0.162; in assay [5], 0.106; in [6], -0.097; with vorinostat, -0.435 (active). Besides, the log2 fold change in the assay with silmitasertib was 0.178; with entospletinib, 0.054.

In the case of DYRK1A isoform 2 (UniProt Q13627), the log2 fold change in the assay with quisinostat is -0.095; in assay [4] it was 0.139; in assay [5] it was -0.047; with vorinostat it was -0.222; with silmitasertib, -0.035; in [7], 0.002.

EPB41 isoform 4 (UniProt P11171): the log2 fold change was 0.124 with nilotinib; 0.044 in assay [1]; -0.165 in assay [2]; -0.077 with quisinostat; 0.036 with tipifarnib; 0.053 in [4]. The log2 fold change in assay [8] is 0.089; in assay [5], -0.096; with vorinostat, 0.071; with silmitasertib, 0.101; in [7], -0.085.

As for FYN (UniProt P06241), the log2 fold change is 0.02 in the assay with dasatinib; 0.004 in assay [3]; 0.022 with quisinostat; -0.029 in assay [4]; -0.025 in assay [8]; 0.043 in [5]. For the same target, the log2 fold change in assay [6] is -0.047; with vorinostat it was 0.091; with silmitasertib, -0.001; in assay [7], -0.027; in the assay with entospletinib, 0.156.

As to DYNC1I2 isoform 2 (UniProt Q13409), the log2 fold change with dasatinib is -0.058; in [3] it was 0.046; with quisinostat, -0.009; in [4] it was 0.024; in [8] it was -0.008; in [5] it was -0.025. Moreover, the log2 fold change in [6] was 0.138; with vorinostat it was 0.07; with silmitasertib it was 0.008; in assay [7] it was 0.054; with entospletinib, 0.039.

For the target GAPVD1 (UniProt Q14C86), the log2 fold change in assay [8] is -0.023.

With FOXJ2 (UniProt Q9P0K8), the log2 fold change is 0.033 with nilotinib; 0.29 in assay [1]; 0.056 with dasatinib; 0.077 in [2]; 0.018 in [3]; -0.293 with tipifarnib. For the same target, the log2 fold change in [5] was -0.111; in the assay with vorinostat, -0.208; with silmitasertib it was -0.058; with entospletinib, 0.033.
